Test results taken from the supplement of paper PMC8728848.
This excerpt belongs to a sample that is enriched for the strongest signals.

What was measured:
Experiment in all cases: glycan array binding signal (z-score within array); higher = stronger binding
Conditions in all cases: glycan notation: IUPAC condensed, linker removed
[1] = target: Fuc(a1-2)Gal(b1-3)GlcNAc(b1-3)[Gal(b1-4)GlcNAc(b1-6)]Gal(b1-4)Glc
Summary of the method: (§1)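 Arrays were curated from the Consortium for Functional Glycomics database, 3228 in total, and kept only where the protein sequence was available. Binding is expressed as a within-array Z-score. This score was averaged across arrays of the same protein sequence at different concentrations or buffers and across linkers, and negative values can be read as non-binding.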

[2] = target: Fuc(a1-2)Gal(b1-3)GlcNAc(b1-3)[Neu5Ac(a2-6)Gal(b1-4)GlcNAc(b1-6)]Gal(b1-4)Glc
Summary of the method: as §1

Fuc(a1-2)Gal(b1-4)Glc = target: Fuc(a1-2)Gal(b1-4)Glc
Summary of the method: as §1

[3] = target: Fuc(a1-2)Gal(b1-4)GlcNAc6S
Summary of the method: as §1

[4] = target: Fuc(a1-2)[Gal(a1-3)]Gal(b1-4)GlcNAc(b1-3)[Fuc(a1-2)[Gal(a1-3)]Gal(b1-4)GlcNAc(b1-6)]GalNAc
Summary of the method: as §1

[5] = target: Fuc(a1-2)[Gal(a1-3)]Gal(b1-4)[Fuc(a1-3)]GlcNAc
Summary of the method: as §1

[6] = target: Fuc(a1-2)[GalNAc(a1-4)]Gal(b1-4)GlcNAc
Summary of the method: as §1

Fuc(a1-4)GlcNAc = target: Fuc(a1-4)GlcNAc
Summary of the method: as §1

Gal(b1-3)Gal = target: Gal(b1-3)Gal
Summary of the method: as §1

[7] = target: Gal(b1-3)GlcNAc(b1-3)Gal(b1-4)GlcNAc(b1-2)Man(a1-3)[Gal(b1-3)GlcNAc(b1-3)Gal(b1-4)GlcNAc(b1-2)Man(a1-6)]Man(b1-4)GlcNAc(b1-4)GlcNAc
Summary of the method: as §1

[8] = target: Gal(b1-3)GlcNAc(b1-3)Gal(b1-4)GlcNAc(b1-2)[Gal(b1-3)GlcNAc(b1-3)Gal(b1-4)GlcNAc(b1-6)]Man(a1-6)[Gal(b1-3)GlcNAc(b1-3)Gal(b1-4)GlcNAc(b1-2)Man(a1-3)]Man(b1-4)GlcNAc(b1-4)[Fuc(a1-6)]GlcNAc
Summary of the method: as §1

[9] = target: Gal(b1-3)[Fuc(a1-4)]GlcNAc
Summary of the method: as §1

Gal(b1-4)Glc6S = target: Gal(b1-4)Glc6S
Summary of the method: as §1

[10] = target: Gal(b1-4)GlcNAc(b1-2)[Gal(b1-4)GlcNAc(b1-4)]Man(a1-3)[Gal(b1-4)GlcNAc(b1-2)Man(a1-6)]Man(b1-4)GlcNAc(b1-4)GlcNAc
Summary of the method: as §1

[11] = target: Gal(b1-4)GlcNAc(b1-2)[Gal(b1-4)GlcNAc(b1-4)]Man(a1-3)[GlcNAc(b1-4)][Gal(b1-4)GlcNAc(b1-2)[Gal(b1-4)GlcNAc(b1-6)]Man(a1-6)]Man(b1-4)GlcNAc(b1-4)GlcNAc
Summary of the method: as §1

[12] = target: Gal(b1-4)GlcNAc(b1-3)Gal(b1-4)GlcNAc(b1-3)Gal(b1-4)GlcNAc(b1-2)Man(a1-3)[Gal(b1-4)GlcNAc(b1-3)Gal(b1-4)GlcNAc(b1-3)Gal(b1-4)GlcNAc(b1-2)Man(a1-6)]Man(b1-4)GlcNAc(b1-4)[Fuc(a1-6)]GlcNAc
Summary of the method: as §1

[13] = target: Gal(b1-4)GlcNAc(b1-3)GalNAc
Summary of the method: as §1

[14] = target: Gal(b1-4)GlcNAc(b1-3)[Fuc(a1-3)GlcNAc(b1-6)]Gal(b1-4)Glc
Summary of the method: as §1

[15] = target: GlcNAc(b1-3)Gal(b1-4)GlcNAc(b1-3)[GlcNAc(b1-3)Gal(b1-4)GlcNAc(b1-3)]GalNAc
Summary of the method: as §1

[16] = target: GlcNAc(b1-3)Gal(b1-4)GlcNAc(b1-6)[Gal(b1-3)]GalNAc
Summary of the method: as §1

[17] = target: GlcNAc(b1-3)[GlcNAc(b1-4)][GlcNAc(b1-6)]GlcNAc
Summary of the method: as §1

[18] = target: GlcNAc(b1-4)[GlcNAc(b1-6)]GalNAc
Summary of the method: as §1

[19] = target: Kdn(a2-3)Gal(b1-4)[Fuc(a1-3)]GlcNAc
Summary of the method: as §1

[20] = target: Man(a1-2)Man(a1-2)Man(a1-3)Man
Summary of the method: as §1

[21] = target: Man(a1-2)Man(a1-2)Man(a1-6)[Man(a1-3)]Man
Summary of the method: as §1

Man(a1-2)Man(a1-3)Man = target: Man(a1-2)Man(a1-3)Man
Summary of the method: as §1

[22] = target: Man(a1-2)Man(a1-3)[Man(a1-2)Man(a1-6)]Man
Summary of the method: as §1

[23] = target: Man(a1-2)Man(a1-3)[Man(a1-2)Man(a1-6)]Man(a1-6)[Man(a1-2)Man(a1-2)Man(a1-3)]Man
Summary of the method: as §1

[24] = target: Man(a1-2)Man(a1-6)[Man(a1-3)]Man(a1-6)[Man(a1-2)Man(a1-2)Man(a1-3)]Man
Summary of the method: as §1

[25] = target: Man(a1-2)Man(a1-6)[Man(a1-3)]Man(a1-6)[Man(a1-2)Man(a1-2)Man(a1-3)]Man(b1-4)GlcNAc(b1-4)GlcNAc
Summary of the method: as §1

[26] = target: Man(a1-3)[Man(a1-6)]Man(a1-6)[Man(a1-2)Man(a1-3)]Man(b1-4)GlcNAc(b1-4)GlcNAc
Summary of the method: as §1

[27] = target: Neu5Ac(a2-3)Gal(b1-3)GalNAc
Summary of the method: as §1

[28] = target: Neu5Ac(a2-3)Gal(b1-3)[Fuc(a1-4)]GlcNAc
Summary of the method: as §1

[29] = target: Neu5Ac(a2-3)Gal(b1-3)[GlcNAc(b1-6)]GalNAc
Summary of the method: as §1

[30] = target: Neu5Ac(a2-3)Gal(b1-3)]Neu5Ac(a2-3)Gal(b1-4)]GlcNAc
Summary of the method: as §1

[31] = target: Neu5Ac(a2-3)Gal(b1-4)GlcNAc(b1-2)Man(a1-3)[GlcNAc(b1-4)][Neu5Ac(a2-3)Gal(b1-4)GlcNAc(b1-2)Man(a1-6)]Man(b1-4)GlcNAc(b1-4)GlcNAc
Summary of the method: as §1

[32] = target: Neu5Ac(a2-3)Gal6S(b1-4)[Fuc(a1-3)]GlcNAc
Summary of the method: as §1

Neu5Ac(a2-6)GalNAc = target: Neu5Ac(a2-6)GalNAc
Summary of the method: as §1

[33] = target: Neu5Ac(a2-6)GalNAc(b1-4)GlcNAc
Summary of the method: as §1

[34] = target: Neu5Ac(a2-8)Neu5Ac(a2-3)[GalNAc(b1-4)]Gal(b1-4)Glc
Summary of the method: as §1

[35] = target: Neu5Ac(a2-8)Neu5Gc(a2-3)Gal(b1-4)GlcNAc
Summary of the method: as §1

[36] = target: Neu5Gc(a2-8)Neu5Gc(a2-3)Gal(b1-4)GlcNAc(b1-3)Gal(b1-4)GlcNAc
Summary of the method: as §1

B1: Dectin2 (Homo sapiens), Q6EIG7 (protein)
chain: MMQEQQPQSTEKRGWLSLRLWSVAGISIALLSACFIVSCVVTYHFTYGETGKRLSELHSYHSSLTCFSEGTKVPAWGCCPASWKSFGSSCYFISSEEKVWSKSEQNCVEMGAHLVVFNTEAEQNFIVQQLNESFSYFLGLSDPQGNNNWQWIDKTPYEKNVRFWHLGEPNHSAEQCASIVFWKPTGWGWNDVICETRRNSICEMNKIYL
[1]
  glycan array binding signal (z-score): -0.199
[2]
  glycan array binding signal (z-score): -0.182
Fuc(a1-2)Gal(b1-4)Glc
  glycan array binding signal (z-score): -0.165
[3]
  glycan array binding signal (z-score): 0.311
[4]
  glycan array binding signal (z-score): -0.136
[5]
  glycan array binding signal (z-score): -0.1
[6]
  glycan array binding signal (z-score): -0.122
Fuc(a1-4)GlcNAc
  glycan array binding signal (z-score): -0.102
Gal(b1-3)Gal
  glycan array binding signal (z-score): -0.111
[7]
  glycan array binding signal (z-score): 0.015
[8]
  glycan array binding signal (z-score): 1.31
[9]
  glycan array binding signal (z-score): -0.15
Gal(b1-4)Glc6S
  glycan array binding signal (z-score): -0.188
[10]
  glycan array binding signal (z-score): 0.09
[11]
  glycan array binding signal (z-score): -0.17
[12]
  glycan array binding signal (z-score): -0.086
[13]
  glycan array binding signal (z-score): -0.186
[14]
  glycan array binding signal (z-score): -0.161
[15]
  glycan array binding signal (z-score): -0.182
[16]
  glycan array binding signal (z-score): -0.196
[17]
  glycan array binding signal (z-score): 1.3
[18]
  glycan array binding signal (z-score): 1.29
[19]
  glycan array binding signal (z-score): -0.14
[20]
  glycan array binding signal (z-score): 10.3
[21]
  glycan array binding signal (z-score): 13.5
Man(a1-2)Man(a1-3)Man
  glycan array binding signal (z-score): 4.35
[22]
  glycan array binding signal (z-score): 7.43
[23]
  glycan array binding signal (z-score): 13.9
[24]
  glycan array binding signal (z-score): 3.05
[25]
  glycan array binding signal (z-score): 1.38
[26]
  glycan array binding signal (z-score): 1.16
[27]
  glycan array binding signal (z-score): 0.09
[28]
  glycan array binding signal (z-score): -0.165
[29]
  glycan array binding signal (z-score): -0.193
[30]
  glycan array binding signal (z-score): -0.206
[31]
  glycan array binding signal (z-score): -0.193
[32]
  glycan array binding signal (z-score): -0.193
Neu5Ac(a2-6)GalNAc
  glycan array binding signal (z-score): -0.176
[33]
  glycan array binding signal (z-score): -0.192
[34]
  glycan array binding signal (z-score): -0.177
[35]
  glycan array binding signal (z-score): -0.21
[36]
  glycan array binding signal (z-score): -0.206
